Data published in the supplement of paper PMC10849652.
Of roughly 8,800 targets only a part is listed; those with a hit were picked by preference. About 0.5% of all pairs of compound and target were hits.

Key:
Assay in all cases: log2 fold change, soluble protein after heating vs DMSO (PISA); higher = thermal stabilisation; K562 lysate, 10 uM; active = over 0.2 and 3.5 SD of the protein, either way, in both replicates (recomputed)
vemurafenib = compound: CCCS(=O)(=O)Nc1ccc(F)c(C(=O)c2c[nH]c3ncc(-c4ccc(Cl)cc4)cc23)c1F [vemurafenib]
Procedure, shortened: (§1)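 A 30 min treatment with 10 μM compound was applied to crude K562 extract at 1 mg/mL protein in PBS pH 7.4 with 1 mM MgCl2. Heating for 3 min spanned 48°C-58°C, after which aliquots were pooled, adjusted to 0.5% NP-40 at 4°C and spun at 21,000xg for 90 min. TMTpro 16plex LC-MS/MS of the supernatant, with channel sums equalised, gave values recorded as log-two fold change in thermal stability against solvent controls, from duplicates.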

[1] = compound: CCCS(=O)(=O)Nc1ccc(F)c(C(=O)c2c[nH]c3ncc(Cl)cc23)c1F
Procedure, shortened: as §1

barasertib = compound: CCN(CCCOc1ccc2c(Nc3cc(CC(=O)Nc4cccc(F)c4)[nH]n3)ncnc2c1)CCOP(=O)(O)O [barasertib]
Procedure, shortened: as §1

[2] = compound: CC[C@@H]1C(=O)N(C)c2cnc(Nc3ccc(C(=O)NC4CCN(C)CC4)cc3OC)nc2N1C1CCCC1
Procedure, shortened: as §1

volasertib = compound: CC[C@@H]1C(=O)N(C)c2cnc(Nc3ccc(C(=O)N[C@H]4CC[C@H](N5CCN(CC6CC6)CC5)CC4)cc3OC)nc2N1C(C)C [volasertib]
Procedure, shortened: as §1

[3] = compound: CCn1cc(-c2ccnc3[nH]c(-c4cccc(CN(C)C)c4)cc23)c(-c2ccc(NC(=O)N(C)C)cc2)n1
Procedure, shortened: as §1

[4] = compound: CN1CCC(CNc2ccc3ncc(-c4cccc(OC(F)(F)F)c4)n3n2)CC1
Procedure, shortened: as §1

alvocidib = compound: CN1CC[C@H](c2c(O)cc(O)c3c(=O)cc(-c4ccccc4Cl)oc23)[C@H](O)C1 [alvocidib]
Procedure, shortened: as §1

defactinib = compound: CNC(=O)c1ccc(Nc2ncc(C(F)(F)F)c(NCc3nccnc3N(C)S(C)(=O)=O)n2)cc1 [defactinib]
Procedure, shortened: as §1

encorafenib = compound: COC(=O)N[C@@H](C)CNc1nccc(-c2cn(C(C)C)nc2-c2cc(Cl)cc(NS(C)(=O)=O)c2F)n1 [encorafenib]
Procedure, shortened: as §1

[5] = compound: COC(=O)[C@H](CCSC)NC(=O)C1=C(C=C(C=C1)NC[C@H](CS)N)C2=CC=CC=C2
Procedure, shortened: as §1

[6] = compound: COc1cc2nc(-c3cc(F)ccc3O)nc(N[C@@H]3CNC[C@H]3C(C)(C)O)c2cc1OC
Procedure, shortened: as §1

saracatinib = compound: CN1CCN(CCOc2cc(OC3CCOCC3)c3c(Nc4c(Cl)ccc5c4OCO5)ncnc3c2)CC1 [saracatinib]
Procedure, shortened: as §1

sotrastaurin = compound: CN1CCN(c2nc(C3=C(c4c[nH]c5ccccc45)C(=O)NC3=O)c3ccccc3n2)CC1 [sotrastaurin]
Procedure, shortened: as §1

[7] = compound: CNC(=O)C1=CC=CC=C1NC2=NC(=NC=C2Cl)NC3=C(C=C(C=C3)N4CCOCC4)OC
Procedure, shortened: as §1

[8] = compound: CNc1nc(-c2ccc3c(N)n[nH]c3c2)cc(N2C[C@@H](C(=O)NC3CCCCC3)CC[C@H]2C)n1
Procedure, shortened: as §1

alisertib = compound: COc1cc(Nc2ncc3c(n2)-c2ccc(Cl)cc2C(c2c(F)cccc2OC)=NC3)ccc1C(=O)O [alisertib]
Procedure, shortened: as §1

gefitinib = compound: COc1cc2ncnc(Nc3ccc(F)c(Cl)c3)c2cc1OCCCN1CCOCC1 [gefitinib]
Procedure, shortened: as §1

[9] = compound: CCn1c(C(=O)N(C2CC2)C2CC2)cc2c3c(ncn3C)c(Nc3cc(C)n(C)n3)nc21
Procedure, shortened: as §1

Tubastatin A = compound: CN1CCc2c(c3ccccc3n2Cc2ccc(C(=O)NO)cc2)C1 [Tubastatin A]
Procedure, shortened: as §1

UniProt Q92878, sequence (Q92878 whole entry, looked up): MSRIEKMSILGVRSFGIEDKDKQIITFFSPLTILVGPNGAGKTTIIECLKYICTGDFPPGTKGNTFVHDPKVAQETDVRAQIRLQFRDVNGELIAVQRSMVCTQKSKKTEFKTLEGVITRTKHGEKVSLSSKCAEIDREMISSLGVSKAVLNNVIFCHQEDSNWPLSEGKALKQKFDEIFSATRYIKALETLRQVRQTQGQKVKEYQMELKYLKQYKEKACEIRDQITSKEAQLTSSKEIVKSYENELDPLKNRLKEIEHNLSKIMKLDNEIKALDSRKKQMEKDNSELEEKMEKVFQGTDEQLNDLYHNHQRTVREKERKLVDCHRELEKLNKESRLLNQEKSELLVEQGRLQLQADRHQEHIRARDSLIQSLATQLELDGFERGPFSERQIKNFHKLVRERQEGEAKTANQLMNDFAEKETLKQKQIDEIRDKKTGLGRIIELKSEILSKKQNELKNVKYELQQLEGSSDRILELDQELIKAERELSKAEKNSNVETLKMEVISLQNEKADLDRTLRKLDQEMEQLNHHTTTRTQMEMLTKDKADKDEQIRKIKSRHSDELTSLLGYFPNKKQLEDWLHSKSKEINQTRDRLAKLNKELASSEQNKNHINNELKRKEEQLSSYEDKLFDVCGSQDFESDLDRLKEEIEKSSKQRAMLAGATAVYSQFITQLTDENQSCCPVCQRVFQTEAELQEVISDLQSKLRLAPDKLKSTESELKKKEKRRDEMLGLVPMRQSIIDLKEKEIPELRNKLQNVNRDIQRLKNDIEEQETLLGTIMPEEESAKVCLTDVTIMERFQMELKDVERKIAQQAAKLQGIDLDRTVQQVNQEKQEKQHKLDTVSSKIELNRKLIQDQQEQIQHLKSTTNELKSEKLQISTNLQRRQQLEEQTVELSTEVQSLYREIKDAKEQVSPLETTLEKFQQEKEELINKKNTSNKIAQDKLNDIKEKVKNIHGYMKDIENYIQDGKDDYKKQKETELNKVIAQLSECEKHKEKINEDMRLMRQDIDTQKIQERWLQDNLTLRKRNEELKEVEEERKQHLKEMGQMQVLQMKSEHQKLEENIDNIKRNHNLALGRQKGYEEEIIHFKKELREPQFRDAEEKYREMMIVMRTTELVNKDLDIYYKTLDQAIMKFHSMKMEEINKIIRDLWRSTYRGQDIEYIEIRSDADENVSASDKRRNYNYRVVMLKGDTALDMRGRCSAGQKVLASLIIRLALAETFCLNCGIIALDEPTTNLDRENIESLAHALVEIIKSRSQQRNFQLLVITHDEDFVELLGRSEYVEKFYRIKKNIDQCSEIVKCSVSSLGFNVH
UniProt Q15283, sequence (Q15283 whole entry, looked up): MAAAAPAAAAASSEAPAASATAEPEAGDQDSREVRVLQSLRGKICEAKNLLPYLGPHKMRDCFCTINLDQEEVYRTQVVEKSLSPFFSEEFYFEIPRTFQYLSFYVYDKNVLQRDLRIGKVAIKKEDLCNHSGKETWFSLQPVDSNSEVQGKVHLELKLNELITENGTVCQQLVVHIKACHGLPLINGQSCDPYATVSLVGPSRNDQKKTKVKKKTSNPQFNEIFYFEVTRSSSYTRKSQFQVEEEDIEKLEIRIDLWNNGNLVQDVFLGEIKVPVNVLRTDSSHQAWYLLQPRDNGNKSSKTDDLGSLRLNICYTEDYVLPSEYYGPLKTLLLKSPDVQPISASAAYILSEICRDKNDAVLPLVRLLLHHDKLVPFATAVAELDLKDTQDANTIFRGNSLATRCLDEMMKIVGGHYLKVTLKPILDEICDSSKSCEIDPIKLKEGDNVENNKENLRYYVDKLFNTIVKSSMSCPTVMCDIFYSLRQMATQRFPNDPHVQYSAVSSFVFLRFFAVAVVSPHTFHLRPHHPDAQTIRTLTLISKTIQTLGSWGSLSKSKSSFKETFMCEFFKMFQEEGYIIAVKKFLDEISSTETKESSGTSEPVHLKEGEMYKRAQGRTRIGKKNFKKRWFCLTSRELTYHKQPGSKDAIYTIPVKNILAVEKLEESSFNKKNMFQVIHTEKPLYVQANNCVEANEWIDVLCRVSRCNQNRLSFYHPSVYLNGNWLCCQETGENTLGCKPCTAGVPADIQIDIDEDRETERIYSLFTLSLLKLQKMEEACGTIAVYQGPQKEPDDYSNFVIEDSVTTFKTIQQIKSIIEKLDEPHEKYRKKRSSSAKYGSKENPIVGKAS
UniProt Q9Y4B4, sequence (Q9Y4B4 whole entry, looked up): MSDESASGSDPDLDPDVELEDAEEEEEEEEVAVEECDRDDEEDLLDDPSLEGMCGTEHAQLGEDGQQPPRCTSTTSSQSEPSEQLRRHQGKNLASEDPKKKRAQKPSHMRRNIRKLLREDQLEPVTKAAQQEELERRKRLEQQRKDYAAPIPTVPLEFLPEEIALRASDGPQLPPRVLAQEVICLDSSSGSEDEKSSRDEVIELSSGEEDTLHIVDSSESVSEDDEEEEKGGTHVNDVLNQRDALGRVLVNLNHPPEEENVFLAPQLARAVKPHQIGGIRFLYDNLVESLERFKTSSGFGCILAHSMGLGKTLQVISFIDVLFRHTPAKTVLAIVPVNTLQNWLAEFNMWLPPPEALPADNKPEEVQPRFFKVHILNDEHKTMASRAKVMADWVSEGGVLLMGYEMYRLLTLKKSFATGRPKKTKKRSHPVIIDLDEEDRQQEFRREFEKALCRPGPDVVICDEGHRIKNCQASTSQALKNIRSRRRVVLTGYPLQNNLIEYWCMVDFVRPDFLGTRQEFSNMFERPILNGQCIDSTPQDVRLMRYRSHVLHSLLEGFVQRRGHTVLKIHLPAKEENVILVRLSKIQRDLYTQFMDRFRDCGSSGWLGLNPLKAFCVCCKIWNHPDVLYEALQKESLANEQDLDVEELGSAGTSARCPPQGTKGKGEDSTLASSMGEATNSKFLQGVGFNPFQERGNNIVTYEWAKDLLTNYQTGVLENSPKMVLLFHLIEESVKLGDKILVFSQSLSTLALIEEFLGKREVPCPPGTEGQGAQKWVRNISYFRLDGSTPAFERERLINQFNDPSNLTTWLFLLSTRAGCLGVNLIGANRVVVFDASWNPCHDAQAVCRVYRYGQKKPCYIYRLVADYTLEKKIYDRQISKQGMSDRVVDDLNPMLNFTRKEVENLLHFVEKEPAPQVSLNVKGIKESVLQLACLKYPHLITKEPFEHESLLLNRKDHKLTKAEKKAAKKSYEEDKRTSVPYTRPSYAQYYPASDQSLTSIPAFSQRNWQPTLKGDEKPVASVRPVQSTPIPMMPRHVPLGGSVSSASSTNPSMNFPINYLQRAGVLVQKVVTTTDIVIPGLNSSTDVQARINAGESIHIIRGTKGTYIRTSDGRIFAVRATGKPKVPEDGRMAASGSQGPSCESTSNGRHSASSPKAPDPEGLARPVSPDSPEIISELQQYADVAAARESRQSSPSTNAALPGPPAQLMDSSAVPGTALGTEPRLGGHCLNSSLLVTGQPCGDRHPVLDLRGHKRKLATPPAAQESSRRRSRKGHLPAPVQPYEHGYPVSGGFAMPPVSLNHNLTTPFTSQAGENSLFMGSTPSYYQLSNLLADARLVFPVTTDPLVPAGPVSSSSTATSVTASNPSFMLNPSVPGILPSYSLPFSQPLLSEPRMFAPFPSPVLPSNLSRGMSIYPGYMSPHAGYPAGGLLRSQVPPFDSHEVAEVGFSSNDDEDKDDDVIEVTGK
UniProt Q8TEB9, sequence (Q8TEB9 whole entry, looked up): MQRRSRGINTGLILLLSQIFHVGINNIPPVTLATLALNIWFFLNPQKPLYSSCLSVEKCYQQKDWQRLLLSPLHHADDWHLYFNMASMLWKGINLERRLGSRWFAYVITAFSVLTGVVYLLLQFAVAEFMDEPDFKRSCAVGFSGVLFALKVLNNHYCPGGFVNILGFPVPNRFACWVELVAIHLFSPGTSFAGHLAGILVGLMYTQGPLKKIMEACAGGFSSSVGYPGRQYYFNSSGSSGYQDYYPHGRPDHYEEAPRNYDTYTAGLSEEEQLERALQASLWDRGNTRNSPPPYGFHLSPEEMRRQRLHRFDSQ
UniProt Q9BUV8, sequence (Q9BUV8 whole entry, looked up): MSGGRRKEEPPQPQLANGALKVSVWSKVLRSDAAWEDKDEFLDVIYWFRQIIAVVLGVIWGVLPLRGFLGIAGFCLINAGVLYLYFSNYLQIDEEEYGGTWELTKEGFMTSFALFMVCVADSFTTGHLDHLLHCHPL
UniProt O75446, sequence (O75446 whole entry, looked up): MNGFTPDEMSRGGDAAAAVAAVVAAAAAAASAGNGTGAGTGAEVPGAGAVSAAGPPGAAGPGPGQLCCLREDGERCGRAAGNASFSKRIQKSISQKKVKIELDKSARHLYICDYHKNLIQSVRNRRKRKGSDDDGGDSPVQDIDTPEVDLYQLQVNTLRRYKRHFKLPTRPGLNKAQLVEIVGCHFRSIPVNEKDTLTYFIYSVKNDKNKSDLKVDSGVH
UniProt P11233, sequence (P11233 whole entry, looked up): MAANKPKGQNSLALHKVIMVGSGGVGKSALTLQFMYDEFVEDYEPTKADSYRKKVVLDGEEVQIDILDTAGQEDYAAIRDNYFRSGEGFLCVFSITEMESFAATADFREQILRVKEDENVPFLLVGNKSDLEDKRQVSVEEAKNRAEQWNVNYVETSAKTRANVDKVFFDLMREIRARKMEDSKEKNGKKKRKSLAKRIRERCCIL
UniProt Q86U06, sequence (Q86U06 whole entry, looked up): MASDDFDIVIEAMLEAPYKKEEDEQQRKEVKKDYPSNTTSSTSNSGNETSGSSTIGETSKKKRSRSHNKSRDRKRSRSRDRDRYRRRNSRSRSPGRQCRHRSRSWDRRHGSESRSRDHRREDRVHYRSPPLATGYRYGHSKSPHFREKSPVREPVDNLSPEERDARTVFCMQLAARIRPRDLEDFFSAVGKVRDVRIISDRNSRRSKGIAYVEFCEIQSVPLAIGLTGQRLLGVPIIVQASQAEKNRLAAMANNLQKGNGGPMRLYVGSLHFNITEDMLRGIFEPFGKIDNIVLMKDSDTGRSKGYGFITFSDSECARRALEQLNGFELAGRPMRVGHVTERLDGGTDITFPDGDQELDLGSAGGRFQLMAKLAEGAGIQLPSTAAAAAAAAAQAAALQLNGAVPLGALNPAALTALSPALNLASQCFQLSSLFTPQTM

Target | log2 fold change (vemurafenib) | log2 fold change [1] | log2 fold change (barasertib) | log2 fold change [2] | log2 fold change (volasertib) | log2 fold change [3] | log2 fold change [4] | log2 fold change (alvocidib) | log2 fold change (defactinib) | log2 fold change (encorafenib) | log2 fold change [5] | log2 fold change [6] | log2 fold change (saracatinib) | log2 fold change (sotrastaurin) | log2 fold change [7] | log2 fold change [8] | log2 fold change (alisertib) | log2 fold change (gefitinib) | log2 fold change [9] | log2 fold change (Tubastatin A)
RHBDD1 (UniProt Q8TEB9) | 0.105 (inactive) | -0.08 (inactive) | -0.05 (inactive) | -0.16 (inactive) | -0.074 (inactive) | 0.016 (inactive) | -0.029 (inactive) | -0.018 (inactive) | 0.024 (inactive) | 0.063 (inactive) | 0.054 (inactive) | 0.02 (inactive) | – | – | – | – | – | – | – | –
RAD54L2 (UniProt Q9Y4B4) | 0.159 (inactive) | 0.081 (inactive) | -0.032 (inactive) | -0.201 (inactive) | -0.072 (inactive) | -0.149 (inactive) | 0 (inactive) | 0.007 (inactive) | -0.013 (inactive) | 0.102 (inactive) | 0.153 (inactive) | -0.088 (inactive) | 0.078 (inactive) | -0.061 (inactive) | -0.065 (inactive) | 0.093 (inactive) | 0.141 (inactive) | 0.045 (inactive) | – | –
RAB5IF isoform 5 (UniProt Q9BUV8) | -0.075 (inactive) | 0.129 (inactive) | 0.142 (inactive) | -0.03 (inactive) | -0.398 (inactive) | 0.928 (active) | -0.362 (inactive) | 0.249 (inactive) | -0.032 (inactive) | 0.04 (inactive) | -0.125 (inactive) | -0.011 (inactive) | 0.009 (inactive) | – | 0 (inactive) | -0.011 (inactive) | 0.15 (inactive) | 0.131 (inactive) | – | –
RALGAPA1 isoform 6 (UniProt Q6GYQ0) | -0.008 (inactive) | 0.017 (inactive) | 0.196 (inactive) | 0.02 (inactive) | -0.03 (inactive) | -0.377 (active) | 0.074 (inactive) | -0.102 (inactive) | 0.069 (inactive) | 0.016 (inactive) | 0.094 (inactive) | 0.047 (inactive) | 0.049 (inactive) | 0.03 (inactive) | 0.007 (inactive) | 0.003 (inactive) | -0.029 (inactive) | 0.056 (inactive) | -0.007 (inactive) | 0.033 (inactive)
RNF149 (UniProt Q8NC42) | -0.026 (inactive) | -0.15 (inactive) | 0.026 (inactive) | – | -0.063 (inactive) | 0.343 (inactive) | 0.02 (inactive) | -0.038 (inactive) | 0.028 (inactive) | – | – | -0.059 (inactive) | 0.021 (inactive) | -0.081 (inactive) | 0.02 (inactive) | 0.004 (inactive) | -0.483 (active) | -0.075 (inactive) | -0.162 (inactive) | -0.047 (inactive)
SEC16A isoform 5 (UniProt O15027) | 0.03 (inactive) | 0.019 (inactive) | 0.021 (inactive) | 0.038 (inactive) | -0.028 (inactive) | 0.008 (inactive) | -0.037 (inactive) | -0.005 (inactive) | -0.014 (inactive) | 0.011 (inactive) | 0.01 (inactive) | 0.013 (inactive) | 0.013 (inactive) | -0.01 (inactive) | 0.011 (inactive) | -0.002 (inactive) | -0.001 (inactive) | 0.014 (inactive) | 0.006 (inactive) | -0.09 (inactive)
RALA (UniProt P11233) | 0.033 (inactive) | 0.004 (inactive) | -0.001 (inactive) | 0.029 (inactive) | 0.014 (inactive) | -0.289 (active) | 0.169 (inactive) | -0.164 (inactive) | -0.057 (inactive) | 0.03 (inactive) | -0.102 (inactive) | 0.01 (inactive) | -0.021 (inactive) | -0.027 (inactive) | 0.016 (inactive) | 0.056 (inactive) | 0.009 (inactive) | 0.023 (inactive) | -0.023 (inactive) | 0.044 (inactive)
RPAP1 (UniProt Q9BWH6) | -0.008 (inactive) | -0.012 (inactive) | 0.012 (inactive) | -0.028 (inactive) | -0.053 (inactive) | -0.031 (inactive) | 0.008 (inactive) | -0.001 (inactive) | -0.006 (inactive) | 0.019 (inactive) | -0.069 (inactive) | 0.027 (inactive) | 0.02 (inactive) | 0.01 (inactive) | 0.016 (inactive) | 0.007 (inactive) | 0.013 (inactive) | -0.007 (inactive) | 0 (inactive) | -0.077 (inactive)
RAD50 isoform 2 (UniProt Q92878) | 0.004 (inactive) | 0.013 (inactive) | 0.025 (inactive) | -0.011 (inactive) | -0.047 (inactive) | -0.024 (inactive) | -0.024 (inactive) | 0.023 (inactive) | 0.026 (inactive) | 0.006 (inactive) | 0.108 (inactive) | 0.001 (inactive) | 0 (inactive) | 0.036 (inactive) | 0.008 (inactive) | -0.04 (inactive) | 0.002 (inactive) | -0.016 (inactive) | 0.039 (inactive) | -0.137 (inactive)
RBM23 isoform 2 (UniProt Q86U06) | 0.2 (inactive) | 0.02 (inactive) | 0.234 (inactive) | -0.153 (inactive) | -0.011 (inactive) | -0.01 (inactive) | -0.143 (inactive) | -0.056 (inactive) | -0.037 (inactive) | 0.335 (inactive) | -0.003 (inactive) | 0.137 (inactive) | 0.064 (inactive) | 0.131 (inactive) | 0.133 (inactive) | 0.181 (inactive) | 0.11 (inactive) | 0.057 (inactive) | 0.058 (inactive) | -0.084 (inactive)
RASA2 (UniProt Q15283) | 0.069 (inactive) | 0.025 (inactive) | -0.02 (inactive) | -0.055 (inactive) | -0.018 (inactive) | -0.028 (inactive) | -0.013 (inactive) | 0 (inactive) | 0.053 (inactive) | -0.059 (inactive) | 0.113 (inactive) | -0.008 (inactive) | 0.068 (inactive) | -0.017 (inactive) | 0.019 (inactive) | -0.064 (inactive) | -0.003 (inactive) | -0.003 (inactive) | 0.02 (inactive) | -0.078 (inactive)
RPS6KA3 (UniProt P51812) | 0.031 (inactive) | 0.005 (inactive) | -0.003 (inactive) | – | -0.026 (inactive) | -0.014 (inactive) | 0.093 (inactive) | 0.306 (inactive) | 0.433 (active) | -0.107 (inactive) | 0.056 (inactive) | 0.049 (inactive) | 0.078 (inactive) | 0.037 (inactive) | – | -0.017 (inactive) | – | -0.025 (inactive) | 0.133 (inactive) | -0.151 (inactive)
RALGAPB (UniProt Q86X10) | 0.044 (inactive) | 0.016 (inactive) | 0.103 (inactive) | -0.008 (inactive) | -0.023 (inactive) | -0.09 (inactive) | 0.07 (inactive) | 0.02 (inactive) | 0.026 (inactive) | 0.044 (inactive) | 0.015 (inactive) | 0.032 (inactive) | 0.017 (inactive) | 0.032 (inactive) | -0.069 (inactive) | 0.012 (inactive) | 0 (inactive) | -0.007 (inactive) | -0.013 (inactive) | -0.056 (inactive)
SAP30 (UniProt O75446) | -0.016 (inactive) | 0.006 (inactive) | 0.051 (inactive) | 0.063 (inactive) | -0.054 (inactive) | 0.103 (inactive) | -0.022 (inactive) | -0.022 (inactive) | -0.028 (inactive) | -0.007 (inactive) | 0.053 (inactive) | 0.087 (inactive) | 0.016 (inactive) | -0.013 (inactive) | – | 0.089 (inactive) | 0.044 (inactive) | -0.285 (inactive) | – | –
